The values that follow come from PubChem BioAssay (EPA / NIEHS).

Values joined by “and” are separate entries in the source; they are usually repeats but may differ in a detail not shown here. Equal entries are not always repeated. Where a structure was tested more than once in an assay, its records may differ in their call. Active and inactive are the calls of the source. The calls were made as follows: active = hit-call score of the fitted dose curve at least 0.9, where 1 is the maximum; inactive = score below 0.9.

Read-out in the first assay: Monokine induced gamma interferon (MIG), CXCL9 (gene 4283)
Briefly: BSK_CASM3C_MIG: BioMAP Diversity Plus: CASM3C Assay for Monokine induced gamma interferon (MIG) Biomarker Activity (AID 2283048).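 Also: MIG protein level measured by ELISA.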 Conditions: primary human coronary artery smooth muscle cells; actives raise or lower the signal.
In general, AC50 refers to the midpoint of the concentration-response curve, whichever way the signal moves. For `O=C(O)C(F)(F)C(F)(F)C(F)(F)C(F)(F)C(F)(F)C(F)(F)C(F)(F)F`, the half-maximal activity concentration (AC50) is 36.6 µM (active) and the result was inactive.

In the case of `COP(=O)(OC)OC=C(Cl)Cl`, the outcome was inactive.

Consider `COP(=S)(OC)Oc1ccc([N+](=O)[O-])cc1`, for which the outcome was inactive.

`O=C(NC(=O)c1c(F)cccc1F)Nc1ccc(OC(F)(F)C(F)OC(F)(F)F)c(Cl)c1` (stereo not drawn): the result was inactive.

On to `CCc1ccc(C(=O)NN(C(=O)c2cc(C)cc(C)c2)C(C)(C)C)cc1`, for which the outcome was inactive.

As to `COC(=O)c1ccccc1S(=O)(=O)NC(=O)N(C)c1nc(C)nc(OC)n1`, the result was inactive.

For the molecule `COC(=O)c1ccccc1CS(=O)(=O)NC(=O)Nc1nc(OC)cc(OC)n1`, the outcome was inactive.

As to `O=C(O)CCCOc1ccc(Cl)cc1Cl`, the result was inactive.

For the molecule `O=[N+]([O-])/N=C1\NCCN1Cc1ccc(Cl)nc1`, the result was inactive.

Consider `Cc1[nH]c(=O)n(C(C)(C)C)c(=O)c1Cl`, for which the result was inactive.

`CC(C)(C)C(O)C(Oc1ccc(Cl)cc1)n1cncn1` (stereo not drawn): the result was inactive.

Consider `CCOCN(C(=O)CCl)c1c(C)cccc1CC`, for which the outcome was inactive.

Turning to `[2H]C1([2H])[n+]2ccccc2-c2cccc[n+]2C1([2H])[2H]`, the result was inactive.

Take `CCOc1nc(NC)nc(NC(=O)NS(=O)(=O)c2ccccc2C(=O)OC)n1`: the outcome was inactive.

Regarding `Cc1cc(C)nc(NC(=O)NS(=O)(=O)c2ccccc2C(=O)OC2COC2)n1`, the result was inactive.

Regarding `COc1nn(CSP(=S)(OC)OC)c(=O)s1`, the outcome was inactive.

For the molecule `Oc1ccc(Cl)cc1Cc1ccccc1`, the AC50 is 32.7 µM (active) [middle of 6 runs] and the outcome was inactive.

Regarding `CCOC1Oc2ccc(OS(C)(=O)=O)cc2C1(C)C` (stereo not drawn), the result was inactive.

For the molecule `ClC1C(Cl)C(Cl)C(Cl)C(Cl)C1Cl` (stereo not drawn), the result was inactive.

`N#CN`: the result was inactive.

As to `CC1(c2ccc(Oc3ccccc3)cc2)OC(=O)N(Nc2ccccc2)C1=O` (stereo not drawn), the result was inactive.

Turning to `CCCN(CCC)c1c([N+](=O)[O-])cc(C(F)(F)F)cc1[N+](=O)[O-]`, the result was inactive.

Regarding `COc1cc(OC)nc(NC(=O)NS(=O)(=O)c2cc(NC=O)ccc2C(=O)N(C)C)n1`, the outcome was inactive.

In the case of `O=S(=O)(O)C(F)(F)C(F)(F)C(F)(F)C(F)(F)C(F)(F)C(F)(F)C(F)(F)C(F)(F)F`, the half-maximal activity concentration (AC50) was 47.3 µM (active) and 52.5 µM (active); the outcome was inactive.

For `N#Cc1c(Cl)c(Cl)c(Cl)c(C#N)c1Cl`, the AC50 is 2.14 µM (active).

With `O=[N+]([O-])c1c(Cl)c(Cl)c(Cl)c(Cl)c1Cl`, the result was inactive.

Read-out in another assay: serum amyloid A (SAA), SAA1 (gene 6288)
The assay can be described thus: BSK_CASM3C_SAA: BioMAP Diversity Plus: CASM3C Assay for serum amyloid A (SAA) Biomarker Activity (AID 2283049).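 Also: SAA protein level quantified by ELISA.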 Conditions: primary human coronary artery smooth muscle cells; actives raise or lower the signal.
In the case of `O=C(O)C(F)(F)C(F)(F)C(F)(F)C(F)(F)C(F)(F)C(F)(F)C(F)(F)F`, the result was inactive.

Consider `COP(=O)(OC)OC=C(Cl)Cl`, for which the result was inactive.

Turning to `COP(=S)(OC)Oc1ccc([N+](=O)[O-])cc1`, the result was inactive.

Turning to `O=C(NC(=O)c1c(F)cccc1F)Nc1ccc(OC(F)(F)C(F)OC(F)(F)F)c(Cl)c1` (stereo not drawn), the outcome was inactive.

In the case of `CCc1ccc(C(=O)NN(C(=O)c2cc(C)cc(C)c2)C(C)(C)C)cc1`, the outcome was inactive.

Consider `COC(=O)c1ccccc1S(=O)(=O)NC(=O)N(C)c1nc(C)nc(OC)n1`, for which the outcome was inactive.

Regarding `COC(=O)c1ccccc1CS(=O)(=O)NC(=O)Nc1nc(OC)cc(OC)n1`, the outcome was inactive.

As for `O=C(O)CCCOc1ccc(Cl)cc1Cl`, the result was inactive.

`O=[N+]([O-])/N=C1\NCCN1Cc1ccc(Cl)nc1`: the outcome was inactive.

In the case of `Cc1[nH]c(=O)n(C(C)(C)C)c(=O)c1Cl`, the outcome was inactive.

Turning to `CC(C)(C)C(O)C(Oc1ccc(Cl)cc1)n1cncn1` (stereo not drawn), the outcome was inactive.

On to `CCOCN(C(=O)CCl)c1c(C)cccc1CC`, for which the outcome was inactive.

For the molecule `[2H]C1([2H])[n+]2ccccc2-c2cccc[n+]2C1([2H])[2H]`, the result was inactive.

As to `CCOc1nc(NC)nc(NC(=O)NS(=O)(=O)c2ccccc2C(=O)OC)n1`, the result was inactive.

For the molecule `Cc1cc(C)nc(NC(=O)NS(=O)(=O)c2ccccc2C(=O)OC2COC2)n1`, the outcome was inactive.

On to `COc1nn(CSP(=S)(OC)OC)c(=O)s1`, for which the result was inactive.

Take `Oc1ccc(Cl)cc1Cc1ccccc1`: the AC50 is 31.1 µM (active) [middle of 6 runs].

On to `CCOC1Oc2ccc(OS(C)(=O)=O)cc2C1(C)C` (stereo not drawn), for which the outcome was inactive.

Turning to `ClC1C(Cl)C(Cl)C(Cl)C(Cl)C1Cl` (stereo not drawn), the AC50 was 34.8 µM (active) and the outcome was inactive.

Regarding `N#CN`, the outcome was inactive.

For `CC1(c2ccc(Oc3ccccc3)cc2)OC(=O)N(Nc2ccccc2)C1=O` (stereo not drawn), the result was inactive.

Regarding `CCCN(CCC)c1c([N+](=O)[O-])cc(C(F)(F)F)cc1[N+](=O)[O-]`, the result was inactive.

On to `COc1cc(OC)nc(NC(=O)NS(=O)(=O)c2cc(NC=O)ccc2C(=O)N(C)C)n1`, for which the result was inactive.

Regarding `O=S(=O)(O)C(F)(F)C(F)(F)C(F)(F)C(F)(F)C(F)(F)C(F)(F)C(F)(F)C(F)(F)F`, the result was inactive.

Consider `N#Cc1c(Cl)c(Cl)c(Cl)c(C#N)c1Cl`, for which the AC50 was 4.82 µM (active).

As to `O=[N+]([O-])c1c(Cl)c(Cl)c(Cl)c(Cl)c1Cl`, the result was inactive.

Read-out in the next assay: not listed separately
The assay can be described thus: BSK_CASM3C_SRB: Viability Assessment in the BioMAP Diversity Plus: CASM3C Assay (AID 2283050).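 Also: total protein by SRB staining as cytotoxicity measure in parallel cultures; cells exposed to compound for 24 h.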 Conditions: primary human coronary artery smooth muscle cells.
Take `O=C(O)C(F)(F)C(F)(F)C(F)(F)C(F)(F)C(F)(F)C(F)(F)C(F)(F)F`: the result was inactive.

In the case of `COP(=O)(OC)OC=C(Cl)Cl`, the outcome was inactive.

As for `COP(=S)(OC)Oc1ccc([N+](=O)[O-])cc1`, the result was inactive.

As for `O=C(NC(=O)c1c(F)cccc1F)Nc1ccc(OC(F)(F)C(F)OC(F)(F)F)c(Cl)c1` (stereo not drawn), the result was inactive.

Turning to `CCc1ccc(C(=O)NN(C(=O)c2cc(C)cc(C)c2)C(C)(C)C)cc1`, the outcome was inactive.

On to `COC(=O)c1ccccc1S(=O)(=O)NC(=O)N(C)c1nc(C)nc(OC)n1`, for which the outcome was inactive.

As to `COC(=O)c1ccccc1CS(=O)(=O)NC(=O)Nc1nc(OC)cc(OC)n1`, the result was inactive.

Turning to `O=C(O)CCCOc1ccc(Cl)cc1Cl`, the outcome was inactive.

For `O=[N+]([O-])/N=C1\NCCN1Cc1ccc(Cl)nc1`, the result was inactive.

`Cc1[nH]c(=O)n(C(C)(C)C)c(=O)c1Cl`: the outcome was inactive.

On to `CC(C)(C)C(O)C(Oc1ccc(Cl)cc1)n1cncn1` (stereo not drawn), for which the result was inactive.

As for `CCOCN(C(=O)CCl)c1c(C)cccc1CC`, the outcome was inactive.

Regarding `[2H]C1([2H])[n+]2ccccc2-c2cccc[n+]2C1([2H])[2H]`, the outcome was inactive.

For `CCOc1nc(NC)nc(NC(=O)NS(=O)(=O)c2ccccc2C(=O)OC)n1`, the result was inactive.

For `Cc1cc(C)nc(NC(=O)NS(=O)(=O)c2ccccc2C(=O)OC2COC2)n1`, the outcome was inactive.

Consider `COc1nn(CSP(=S)(OC)OC)c(=O)s1`, for which the result was inactive.

With `Oc1ccc(Cl)cc1Cc1ccccc1`, the AC50 is 32.4 µM (active) [middle of 7 runs].

As for `CCOC1Oc2ccc(OS(C)(=O)=O)cc2C1(C)C` (stereo not drawn), the result was inactive.

As for `ClC1C(Cl)C(Cl)C(Cl)C(Cl)C1Cl` (stereo not drawn), the concentration at half-maximal activity (AC50) was 35.2 µM (active) and the result was inactive.

With `N#CN`, the outcome was inactive.

As to `CC1(c2ccc(Oc3ccccc3)cc2)OC(=O)N(Nc2ccccc2)C1=O` (stereo not drawn), the result was inactive.

Consider `CCCN(CCC)c1c([N+](=O)[O-])cc(C(F)(F)F)cc1[N+](=O)[O-]`, for which the result was inactive.

With `COc1cc(OC)nc(NC(=O)NS(=O)(=O)c2cc(NC=O)ccc2C(=O)N(C)C)n1`, the result was inactive.

Regarding `O=S(=O)(O)C(F)(F)C(F)(F)C(F)(F)C(F)(F)C(F)(F)C(F)(F)C(F)(F)C(F)(F)F`, the outcome was inactive.

For the molecule `N#Cc1c(Cl)c(Cl)c(Cl)c(C#N)c1Cl`, the AC50 was 2 µM (active).

In the case of `O=[N+]([O-])c1c(Cl)c(Cl)c(Cl)c(Cl)c1Cl`, the outcome was inactive.
